Out of some 16,000 compounds screened, about 160 (1%) were called active. Not shown: some 8% with an inconclusive outcome. The full list was thinned out, with actives kept by preference. A number with no mark means an inactive call. The call rests on the fitted dose curve; in most records, active means well fitted activation curve with a large enough effect; inconclusive means small, poorly fitted or top-dose-only effect; inactive means no such curve, though single readings can be large or run the other way.
Biological target: Rap guanine nucleotide exchange factor 3 (Homo sapiens) (UniProt O95398)
Test: Validation qHTS for agonist of cAMP-regulated guanine nucleotide exchange factor 3 (EPAC1); further: nearly all actives have a fitted effect of over 70% in size
Conditions: EPAC1 Rap1b BODIPY-GDP exchange, fluorescence; max response: stronger effect = higher value, percent of cAMP control response
From the text: Assay Provider (PI): Xiaodong Cheng Ph.D.
The University of Texas Medical Branch, […], TX
In multi-cellular eukaryotic organisms, the effects of cAMP are transduced by two ubiquitously-expressed intracellular cAMP receptors, the classic protein kinase A/cAMP-dependent protein kinase (PKA/cAPK) and the more recently discovered exchange protein directly activated by cAMP/cAMP-regulated guanine nucleotide exchange factor (EPAC/cAMP-GEF). Both PKA and EPAC are ubiquitously expressed in all tissues, and an increase in intracellular cAMP levels will lead to the activation of both PKA and EPAC. Therefore, careful dissections of the individual role and relative contribution of EPAC and PKA within the overall cAMP signaling in various model systems are critical for further elucidating the mechanism of cAMP signaling. To date no EPAC-specific antagonists and agonist, as well as isoform-specific agonists have been reported, and developing EPAC-specific pharmacological probes to determine the physiological functions that EPAC play in the overall cAMP-mediated signaling remains a major challenge within the research field. Furthermore, identified regulators of EPAC may lead to new mechanism-based therapeutic strategies specifically targeting the EPAC / cAMP-signaling components as EPAC has been implicated to play important roles in major human pathological conditions such as diabetes, heart disease, and cancer.
This qHTS will be used to screen the Molecular Libraries Small Molecule Repository (MLSMR) as a concentration-titration series using the NCGC unique quantitative screening (qHTS) platform to find activators for EPAC1. In addition, this assay will also be used as a counterscreen for the EPAC2 qHTS. This fluorescent based assay is developed and validated for EPAC1 that measures exchange using EPAC effector Rap1 complex with BODIPY-GDP, a GDP analog with a tethered fluorophores. Activators are identified by monitoring the change in fluorescence signal as the exchanged free BODIPY-GDP has a reduced fluorescence compared to Rap1-bound BODIPY-GDP. Increase in signal (activation) is the desired outcome for the EPAC1 agonist while no activity in this assay is desired for the EPAC2 agonist counterscreen.
[1] de Rooij, J., Zwartkruis, F. J., Verheijen, M. H., Cool, R. H., Nijman, S. M., Wittinghofer, A., and Bos, J.L. (1998) Nature 396, 474-477.
Briefly, three uL of reagents (100 nM EPAC1, 250 nM RAP1B-BODIPY-GDP, 50 uM GDP) were dispensed into a 1536-well Greiner black solid-bottom medium binding assay plate. Controls and test compounds (23 nL) were transferred to the plate via a Kalypsys pin tool equipped with a 1536-pin array. The plates were centrifuged at 1,000 rpm for 15 seconds followed by 5 minute incubation at room temperature. The assay plates were read at 5 minute intervals for 30 minutes in the ViewLux plate reader using 480nm excitation and 540nm emission filters. The results were normalized to the agonist positive control of 6.5 mM cAMP.
On the % scale 0 is the no-effect control and ±100 the full control effect; potency means the concentration at half of the fitted maximal effect.

Sequence of Rap guanine nucleotide exchange factor 3 (Homo sapiens) (O95398 whole entry, looked up): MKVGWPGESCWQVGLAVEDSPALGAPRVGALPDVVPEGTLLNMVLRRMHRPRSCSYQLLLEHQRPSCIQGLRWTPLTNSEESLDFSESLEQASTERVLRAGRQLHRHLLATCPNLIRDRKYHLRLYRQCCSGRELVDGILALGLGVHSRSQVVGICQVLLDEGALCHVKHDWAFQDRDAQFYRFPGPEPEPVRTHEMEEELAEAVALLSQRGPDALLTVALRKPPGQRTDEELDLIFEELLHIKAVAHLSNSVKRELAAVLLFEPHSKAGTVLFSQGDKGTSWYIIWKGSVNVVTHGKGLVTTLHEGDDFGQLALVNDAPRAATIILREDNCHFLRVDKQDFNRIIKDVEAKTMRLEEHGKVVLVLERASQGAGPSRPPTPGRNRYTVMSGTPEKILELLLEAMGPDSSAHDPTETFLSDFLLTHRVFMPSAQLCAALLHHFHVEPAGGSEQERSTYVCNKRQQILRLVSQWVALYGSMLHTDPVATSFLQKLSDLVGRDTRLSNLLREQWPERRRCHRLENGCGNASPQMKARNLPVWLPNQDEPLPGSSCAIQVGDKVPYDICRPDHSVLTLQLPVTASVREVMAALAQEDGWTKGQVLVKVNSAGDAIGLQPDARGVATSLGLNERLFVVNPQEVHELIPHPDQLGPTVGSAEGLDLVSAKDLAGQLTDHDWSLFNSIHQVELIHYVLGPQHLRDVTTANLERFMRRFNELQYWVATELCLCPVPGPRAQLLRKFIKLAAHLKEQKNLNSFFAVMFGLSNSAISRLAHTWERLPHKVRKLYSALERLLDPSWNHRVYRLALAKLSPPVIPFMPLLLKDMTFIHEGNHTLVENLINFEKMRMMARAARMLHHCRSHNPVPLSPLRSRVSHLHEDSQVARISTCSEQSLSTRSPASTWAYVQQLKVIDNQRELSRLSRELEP

For `CCCN(C/C=C\I)[C@@H]1CCc2cccc(O)c2C1`, which max response is on record?
Its max response is -15.6%.

For `COc1ccccc1CNc1cc(-c2ccccc2CN(C)C)ncn1`, which max response is on record?
Its max response is -35.4%.

For `COc1cccc(Cn2c(=O)cnc3cncnc32)c1`, which max response is on record?
Its max response is -1.3%.

Which max response does the source give for `Cc1csc(-c2nc3ccccc3n2C)n1` here?
The max response was 8.44%.

`COc1cc(=O)n2c(c1C(=O)NC(C)c1ccco1)CCN(C(=O)c1cn3ccc(C)cc3n1)CC2` (stereo unspecified) was tested. Which max response did it give?
The max response was -8.43%.

`Cc1ccc(C(=O)Nc2cccc(-c3nc(CNC(=O)c4ccccc4-n4cccn4)c(C)o3)c2)s1` was tested. Which max response did it give?
The max response was -3.18%.

`C=CC(C1=CC(=O)C=CC1=O)c1ccc(O)cc1` (stereo unspecified) was tested. Which max response did it give?
Its max response is 3.74%.

`CNc1cc(-c2c(C)noc2C)ncn1` was tested. Which max response did it give?
The max response was 2.2%.

`CC(C)NC(=O)N1CC[C@@]2(CCCN(C(=O)c3cccc(F)c3)C2)C1` was tested. Which max response did it give?
The max response was 17.8%.

How did the max response turn out when `O=P(O)(O)OC[C@H](O)CO` was run?
The max response was -11.2%.

For `O=C(Nc1cccc(F)c1)N1CC2(CCN(C(=O)c3cnccn3)CC2)C1`, which max response is on record?
The max response was 7.33%.

With `CC(C(=O)O)c1ccc(C2CCCCC2)c2ccccc12` (stereo unspecified) as the compound, how does the max response read?
The max response was 5.84%.

For `CS(=O)(=O)N1CCC2(CCN(c3ccncc3)CC2)CC1`, which max response is on record?
The max response was -40.6%.

For `COc1ccc(C)cc1N1C(=O)[C@@H]2C[C@H]1CN2Cc1cccc(OC)c1O`, which max response is on record?
The max response was -2.66%.

`COc1cccc(-c2nc(Nc3ccncc3)c3ccccc3n2)c1` was tested. Which Potency did it give?
The Potency was 100 µM (active).

How did the max response turn out when `O=C1C[C@H]2C=CCc3cccc(c32)CN1Cc1ccccc1` was run?
The max response was -26.6%.

For `c1ccc2c(Nc3ccncc3)nc(-c3ccoc3)nc2c1`, which max response is on record?
The max response was -4.89%.

`NC(=O)C(=O)N/N=C/c1ccc([N+](=O)[O-])o1` was tested. Which max response did it give?
The max response was -37.2%.

Which max response does the source give for `O=c1c(-c2cc(F)cc(F)c2)nc2cnc(Oc3ccccc3)nc2n1C[C@H]1CCCO1` here?
Its max response is -26.8%.

For `FC(F)(F)c1ccccc1-c1nc(-n2ccnc2)c2ccccc2n1`, which max response is on record?
Its max response is 0.971%.

How did the max response turn out when `O=C(c1csnn1)N1CCC[C@@]2(CCN(c3cccc(-c4ccccc4)c3)C2)C1` was run?
Its max response is -63.8%.

With `Cc1ccc(/C(=C/CN2CCCC2)c2ccccn2)cc1` as the compound, how does the max response read?
Its max response is -20.9%.

For `CC1CC2C3CCC4=CC(=O)C=C[C@]4(C)[C@@]3(F)[C@@H](O)C[C@]2(C)[C@@]1(O)C(=O)CO` (stereo partly specified), which max response is on record?
The max response was 3.48%.

How did the max response turn out when `Cc1csc(-c2coc3cc(O[C@@H]4O[C@H](CO)[C@@H](O)[C@@H](O)[C@H]4O)ccc3c2=O)n1` was run?
The max response was -1.66%.

How did the max response turn out when `CC(=O)N1CCC2(CC1)CCN(c1ccncc1)CC2` was run?
The max response was -44.5%.

Which max response does the source give for `CS(=O)(=O)N1CCC[C@@]2(CCN(c3ccncc3)C2)C1` here?
The max response was -34%.

`COCCn1c(=O)c(-c2cccs2)nc2cnc(N3CCN(C)CC3)nc21` was tested. Which max response did it give?
The max response was 9.88%.

With `CC(C)NC(=O)N1CCCC2(CCN(C(=O)c3cccn3C)CC2)C1` as the compound, how does the max response read?
The max response was -48.1%.

How did the max response turn out when `COc1ccc(C2CC(=O)c3c(O)cc(OC4OC(COC5OC(C)C(O)C(O)C5O)C(O)C(O)C4O)cc3O2)cc1O` (stereo unspecified) was run?
Its max response is -7.79%.

How did the max response turn out when `O=c1cc(-c2ccc(O)c(O)c2)oc2cccc(O)c12` was run?
Its max response is 8.34%.

`CCCCCCCCCCCC(=O)O[C@H](CC(=O)O)C[N+](C)(C)C` was tested. Which max response did it give?
Its max response is -21.3%.

`O=C(c1ccc(F)cc1)C1CCN(CCCCc2ccccc2)CC1` was tested. Which max response did it give?
The max response was -5.39%.

For `COc1ccc(CNc2ncnc3ccc(-c4cccnc4)cc23)c(OC)c1`, which max response is on record?
The max response was -62.5%.

`COc1cc(C)c(CN2CCc3nnc(C(C)NC(=O)c4cccnc4)n3CC2)cc1C` (stereo unspecified) was tested. Which max response did it give?
Its max response is 12.1%.

With `Nc1ccc2c3c(cccc13)C(=O)NC2=O` as the compound, how does the Potency read?
Its Potency is 7.08 µM (active).

`O=C(O)CCC(=O)O` was tested. Which max response did it give?
Its max response is -16.2%.

Which max response does the source give for `CC(C)C(=O)NC(C)c1nnc2n1CCN(Cc1cccc3ncccc13)CC2` (stereo unspecified) here?
The max response was -0.781%.

`Cc1nc2cc(NC(=O)[C@@H]3C[C@@H](Sc4ccccn4)CN3Cc3ccccc3C)ccc2s1` was tested. Which max response did it give?
The max response was 16.2%.

`COC(C)C(C(=O)OCC1=CCN2CC[C@H](O)[C@@H]12)C(C)C` (stereo partly specified) was tested. Which max response did it give?
Its max response is 5.22%.

With `CC1CC[C@@]23CCC4(C)[C@@]5(C)CCC6C(C)(C)C(O)CC[C@@]6(C)C5C=C[C@@]4(OC2=O)C3C1C` (stereo partly specified) as the compound, how does the max response read?
Its max response is -57.5%.

How did the max response turn out when `Cc1[nH]c2c(C(=O)NCC3Cc4cccc(-c5cccnc5)c4O3)cccc2c1C` (stereo unspecified) was run?
The max response was 19.3%.
